# Results from PubChem BioAssay (EPA / NIEHS).
# Active and inactive are the calls of the source. Rule for the calls: active = hit-call score of the fitted dose curve at least 0.9, where 1 is the maximum; inactive = score below 0.9.
# Legend:
# [1] = read-out: Transforming growth factor beta 1 (TGFb1), TGFB1 (gene 7040); experiment: BSK_KF3CT_TGFb1: BioMAP Diversity Plus: KF3CT Assay for Transforming growth factor beta 1 (TGFb1) Biomarker Activity (AID 2283072); settings: primary human keratinocytes with fibroblasts; actives raise or lower the signal
# Summary of the method: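 Signal changes in either direction, relative to DMSO, define activity here. TGF-b1 is read by ELISA from a human keratinocyte-fibroblast co-culture 24 h post-dose.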
# [2] = read-out: C-C motif chemokine 2 (Homo sapiens) (UniProt P13500); experiment: BSK_KF3CT_MCP1: BioMAP Diversity Plus: KF3CT Assay for Monocyte Chemoattractant Protein 1 (MCP1/CCL2) Biomarker Activity (AID 2283073); settings: primary human keratinocytes with fibroblasts; actives raise or lower the signal
# Summary of the method: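 ELISA readout of MCP-1 after 24 h chemical dosing of a human skin primary co-culture of keratinocytes and foreskin fibroblasts. Activity was fitted in both directions against DMSO.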
# [3] = read-out: Matrix Metallopeptidase 9 (MMP9), MMP9 (gene 4318); experiment: BSK_KF3CT_MMP9: BioMAP Diversity Plus: KF3CT Assay for Matrix Metallopeptidase 9 (MMP9) Biomarker Activity (AID 2283074); settings: primary human keratinocytes with fibroblasts; actives raise or lower the signal;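 for AC50: MMP9 protein level quantified by ELISA in the co-culture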
# Summary of the method: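 Human keratinocyte and foreskin fibroblast co-culture exposed to chemicals for 24 h; MMP9 biomarker measured by ELISA, bidirectional fitting relative to DMSO; cytotoxicity tracked by SRB total protein staining in parallel cultures.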
# [4] = read-out: urokinase plasminogen activator (uPA), PLAU (gene 5328); experiment: BSK_KF3CT_uPA: BioMAP Diversity Plus: KF3CT Assay for urokinase plasminogen activator (uPA) Biomarker Activity (AID 2283075); settings: primary human keratinocytes with fibroblasts; actives raise or lower the signal
# Summary of the method: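 Primary human keratinocyte/foreskin fibroblast co-culture exposed to chemical; uPA measured by ELISA at 24 h. Bidirectional fit versus DMSO, with parallel SRB total-protein staining for cytotoxicity.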
# [5] = read-out: CD40, CD40 (gene 958); experiment: BSK_LPS_CD40: BioMAP Diversity Plus: LPS Assay for CD40 Biomarker Activity (AID 2283076); settings: primary human HUVEC with PBMC; actives raise or lower the signal
# Summary of the method: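 Cells were dosed, incubated 24 h, then assayed for CD40 by ELISA. Gain or loss of signal was analysed relative to DMSO controls. The culture paired human umbilical vein endothelium with peripheral blood mononuclear cells.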
# [6] = read-out: E-selectin (Homo sapiens) (UniProt P16581); experiment: BSK_LPS_Eselectin: BioMAP Diversity Plus: LPS Assay for Eselectin Biomarker Activity (AID 2283077); settings: primary human HUVEC with PBMC; actives raise or lower the signal
# Summary of the method: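 Primary human vascular co-culture (endothelium plus PBMC) was dosed with chemical, then E-selectin quantified by ELISA at 24 h. Endpoint values derive from bidirectional curve fitting relative to DMSO.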
# [7] = read-out: Interleukin-8 (IL8), CXCL8 (gene 3576); experiment: BSK_LPS_IL8: BioMAP Diversity Plus: LPS Assay for Interleukin-8 (IL8) Biomarker Activity (AID 2283078); settings: primary human HUVEC with PBMC; actives raise or lower the signal
# Summary of the method: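 Readout is IL-8 by ELISA, taken 24 h after compounds were added to LPS-stimulated endothelial/PBMC co-cultures. Both increases and decreases relative to DMSO control were scored through bidirectional fitting.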
# [8] = BSK_LPS_SRB: Viability Assessment in the BioMAP Diversity Plus: LPS Assay (AID 2283079); settings: primary human HUVEC with PBMC;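 note: total protein by sulforhodamine B absorbance as a cytotoxicity measure; measured one day after compound addition; fitted in both directions against DMSO so loss or gain of signal counts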
# Summary of the method: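 Readout is SRB absorbance at 560 nm (0.1% stain, TCA-fixed parallel cultures) as a total-protein cytotoxicity measure. Cells: primary human umbilical vein endothelium plus peripheral blood mononuclear cells, 24 h after chemical exposure; DMSO served as baseline.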
# [9] = read-out: Interleukin-1 alpha (IL1a), IL1A (gene 3552); experiment: BSK_LPS_IL1a: BioMAP Diversity Plus: LPS Assay for Interleukin-1 alpha (IL1a) Biomarker Activity (AID 2283080); settings: primary human HUVEC with PBMC; actives raise or lower the signal
# Summary of the method: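 ELISA read-out of IL-1 alpha from a human primary vascular co-culture (endothelium plus PBMC) under LPS, sampled 24 hours post-dosing. Activity was fitted in both directions relative to DMSO controls.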
# [10] = read-out: Monocyte Chemoattractant Protein-1 (MCP1), CCL2 (gene 6347); experiment: BSK_LPS_MCP1: BioMAP Diversity Plus: LPS Assay for Monocyte Chemoattractant Protein-1 (MCP1) Biomarker Activity (AID 2283081); settings: primary human HUVEC with PBMC; actives raise or lower the signal;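 for AC50: secreted MCP-1 protein quantified by ELISA in culture supernatant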
# Summary of the method: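 Human endothelial–PBMC co-cultures were dosed with chemical, then LPS-driven MCP-1 levels were quantified by ELISA at 24 h. Activity in either direction was fitted versus DMSO negative control.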
# [11] = BSK_LPS_PGE2: BioMAP Diversity Plus: LPS Assay for Prostaglandin E2 (PGE2) Biomarker Activity (AID 2283082); settings: primary human HUVEC with PBMC; actives raise or lower the signal
# Summary of the method: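 Endpoint derived from bidirectional curve fitting versus DMSO of ELISA-measured PGE2 in LPS-stimulated human primary vascular co-culture (HUVEC with PBMC) harvested at 24 h.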
# [12] = read-out: Macrophage colony-stimulating factor (MCSF), CSF1 (gene 1435); experiment: BSK_LPS_MCSF: BioMAP Diversity Plus: LPS Assay for Macrophage colony-stimulating factor (MCSF) Biomarker Activity (AID 2283083); settings: primary human HUVEC with PBMC; actives raise or lower the signal
# Summary of the method: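 ELISA readout of M-CSF after 24 h compound exposure in a human endothelial/PBMC co-culture. Activity, in either direction, is fitted relative to DMSO vehicle.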
# [13] = read-out: Tumor necrosis factor (Homo sapiens) (UniProt P01375); experiment: BSK_LPS_TNFa: BioMAP Diversity Plus: LPS Assay for Tumour Necrosis Factor alpha (TNFa) Biomarker Activity (AID 2283085); settings: primary human HUVEC with PBMC; actives raise or lower the signal
# Summary of the method: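 Primary human vascular co-culture of HUVEC and PBMC; TNFa ELISA 24 h after treatment, analysed as increase or decrease relative to DMSO control.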
# [14] = read-out: Vascular cell adhesion molecule 1 (VCAM1), VCAM1 (gene 7412); experiment: BSK_LPS_VCAM1: BioMAP Diversity Plus: LPS Assay for Vascular cell adhesion molecule 1 (VCAM1) Biomarker Activity (AID 2283086); settings: primary human HUVEC with PBMC; actives raise or lower the signal
# Summary of the method: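 Primary human vascular co-culture (umbilical vein endothelium plus PBMC) stimulated with LPS received chemical; 24 h later VCAM-1 was read by ELISA. Overt cytotoxicity was assessed by sulforhodamine B staining of parallel cultures at the same time point.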
# [15] = read-out: CD38, CD38 (gene 952); experiment: BSK_SAg_CD38: BioMAP Diversity Plus: SAg Assay for CD38 Biomarker Activity (AID 2283087); settings: primary human HUVEC with PBMC; actives raise or lower the signal
# Summary of the method: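 Fluorescence ELISA of cell-surface CD38 served as the read-out, with either increase or decrease fitted against DMSO controls. Cells were a human umbilical vein endothelium plus PBMC co-culture under SEB/TSST-1 stimulation, measured 24 h after dosing.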
# [16] = read-out: CD40, CD40 (gene 958); experiment: BSK_SAg_CD40: BioMAP Diversity Plus: SAg Assay for CD40 Biomarker Activity (AID 2283088); settings: primary human HUVEC with PBMC; actives raise or lower the signal
# Summary of the method: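 Compounds were dosed onto a human primary endothelial–PBMC co-culture, and after 24 h CD40 was quantified by ELISA using a fluorescence signal. Activity in either direction was fitted relative to DMSO.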
# [17] = read-out: CD69, CD69 (gene 969); experiment: BSK_SAg_CD69: BioMAP Diversity Plus: SAg Assay for CD69 Biomarker Activity (AID 2283089); settings: primary human HUVEC with PBMC; actives raise or lower the signal;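 for AC50: cell surface CD69 protein quantified by ELISA with fluorescence detection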
# Summary of the method: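 Primary human vascular co-culture (umbilical vein endothelium with peripheral blood mononuclear cells) exposed to test chemical for 24 h. CD69 levels quantified by fluorescence ELISA; DMSO served as negative control for bidirectional fitting.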
# [18] = read-out: Monocyte Chemoattractant Protein-1 (MCP1), CCL2 (gene 6347); experiment: BSK_SAg_MCP1: BioMAP Diversity Plus: SAg Assay for Monocyte Chemoattractant Protein-1 (MCP1) Biomarker Activity (AID 2283090); settings: primary human HUVEC with PBMC; actives raise or lower the signal
# Summary of the method: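 MCP-1 levels in the endothelial–PBMC SAg co-culture were quantified by ELISA at 24 h post-dosing; both increases and decreases versus DMSO scored. Cytotoxicity monitored by SRB total protein in parallel cultures.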
# [19] = read-out: E-selectin (Homo sapiens) (UniProt P16581); experiment: BSK_SAg_Eselectin: BioMAP Diversity Plus: SAg Assay for Eselectin Biomarker Activity (AID 2283091); settings: primary human HUVEC with PBMC; actives raise or lower the signal
# Summary of the method: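 Co-culture: HUVEC + PBMC. Dose compound; 24 h. ELISA for E-selectin. Bidirectional fit vs DMSO.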
# [20] = read-out: Tissue Factor, F3 (gene 2152); experiment: BSK_LPS_TissueFactor: BioMAP Diversity Plus: LPS Assay for Tissue Factor Biomarker Activity (AID 2283084); settings: primary human HUVEC with PBMC; actives raise or lower the signal
# Summary of the method: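 ELISA signal for cell-surface Tissue Factor (CD142) was read 24 h after compound dosing of an LPS-stimulated human endothelial–PBMC primary co-culture. Gain or loss of signal was scored relative to DMSO.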
# Tumor necrosis factor (Homo sapiens), sequence (P01375 whole entry, looked up): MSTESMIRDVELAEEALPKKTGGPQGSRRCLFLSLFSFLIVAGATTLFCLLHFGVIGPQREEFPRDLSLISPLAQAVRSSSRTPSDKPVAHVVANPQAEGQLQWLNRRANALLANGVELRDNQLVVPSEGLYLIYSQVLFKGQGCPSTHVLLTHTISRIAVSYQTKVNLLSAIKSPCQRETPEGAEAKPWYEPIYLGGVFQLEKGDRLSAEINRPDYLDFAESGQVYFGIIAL
# E-selectin (Homo sapiens), sequence (P16581 whole entry, looked up): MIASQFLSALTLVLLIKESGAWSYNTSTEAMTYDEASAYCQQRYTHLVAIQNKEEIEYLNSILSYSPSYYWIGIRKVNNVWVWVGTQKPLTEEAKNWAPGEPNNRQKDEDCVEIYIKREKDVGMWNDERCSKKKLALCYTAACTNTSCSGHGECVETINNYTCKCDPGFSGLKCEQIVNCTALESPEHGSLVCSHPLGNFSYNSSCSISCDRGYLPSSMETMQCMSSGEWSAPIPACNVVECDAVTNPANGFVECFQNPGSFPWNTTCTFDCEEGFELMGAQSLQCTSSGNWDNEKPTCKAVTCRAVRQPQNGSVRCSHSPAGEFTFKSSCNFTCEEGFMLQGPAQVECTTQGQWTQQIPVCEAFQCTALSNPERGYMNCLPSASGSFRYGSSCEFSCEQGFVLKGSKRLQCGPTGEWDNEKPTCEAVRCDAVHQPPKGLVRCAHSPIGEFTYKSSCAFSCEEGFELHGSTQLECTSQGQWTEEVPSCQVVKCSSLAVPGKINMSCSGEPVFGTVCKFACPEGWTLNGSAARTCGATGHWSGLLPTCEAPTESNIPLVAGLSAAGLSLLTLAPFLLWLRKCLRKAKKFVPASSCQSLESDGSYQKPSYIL
compound,measurement,setting,value
CC(C)(C)c1cc([N+](=O)[O-])cc(C(C)(C)C)c1O,outcome,[1],inactive
same,AC50,[2],30700 nM (active)
same,AC50,[3],11300 nM (active)
same,outcome,[4],inactive
same,AC50,[5],492 nM (active)
same,AC50,[6],345 nM (active)
same,outcome,[7],inactive
same,AC50,[8],683 nM (active)
same,outcome,[9],inactive
same,outcome,[10],inactive
same,outcome,[11],inactive
same,AC50,[12],452 nM (active)
same,outcome,[13],inactive
same,outcome,[14],inactive
same,AC50,[15],332 nM (active)
same,AC50,[16],474 nM (active)
same,AC50,[17],322 nM (active)
same,AC50,[18],458 nM (active)
same,AC50,[19],219 nM (active)
Cc1ccccc1OP(=O)(Oc1ccccc1)Oc1ccccc1,AC50,[1],16 nM (active)
same,outcome,[2],inactive
same,AC50,[3],8990 nM (active)
same,outcome,[4],inactive
same,AC50,[5],15700 nM (active)
same,AC50,[6],29200 nM (active)
same,outcome,[7],inactive
same,AC50,[8],20000 nM (active)
same,AC50,[9],28100 nM (active)
same,AC50,[10],20000 nM (active)
same,outcome,[11],inactive
same,AC50,[12],20000 nM (active)
same,outcome,[20],inactive
same,outcome,[13],inactive
same,AC50,[14],20000 nM (active)
same,AC50,[15],20000 nM (active)
same,AC50,[16],28300 nM (active)
same,AC50,[17],28100 nM (active)
same,AC50,[18],20000 nM (active)
same,AC50,[19],30900 nM (active)
[Cl][Sn]([c]1ccccc1)([c]1ccccc1)[c]1ccccc1,AC50,[1],62.2 nM (active)
same,AC50,[2],190 nM (active)
same,AC50,[3],69.2 nM (active)
same,AC50,[4],168 nM (active)
same,AC50,[5],117 nM (active)
same,AC50,[6],305 nM (active)
same,AC50,[7],577 nM (active)
same,AC50,[8],1080 nM (active)
same,AC50,[9],154 nM (active)
same,AC50,[10],258 nM (active)
same,outcome,[11],inactive
same,AC50,[12],138 nM (active)
same,AC50,[13],134 nM (active)
same,AC50,[14],195 nM (active)
same,AC50,[15],141 nM (active)
same,AC50,[16],146 nM (active)
same,AC50,[17],176 nM (active)
same,AC50,[18],327 nM (active)
same,AC50,[19],227 nM (active)
OCCN(CCO)CCO,outcome,[1],inactive
same,outcome,[2],inactive
same,outcome,[3],inactive
same,outcome,[4],inactive
same,outcome,[5],inactive
same,outcome,[6],inactive
same,outcome,[7],inactive
same,outcome,[8],inactive
same,outcome,[9],inactive
same,outcome,[10],inactive
same,outcome,[11],inactive
same,outcome,[12],inactive
same,outcome,[20],inactive
same,outcome,[13],inactive
same,outcome,[14],inactive
same,outcome,[15],inactive
same,outcome,[16],inactive
same,outcome,[17],inactive
same,outcome,[18],inactive
same,outcome,[19],inactive
O=C1C=CC(=O)c2ccccc21,AC50,[1],1810 nM (active)
same,AC50,[2],3450 nM (active)
same,AC50,[3],5160 nM (active)
same,AC50,[4],2860 nM (active)
same,AC50,[5],1370 nM (active)
same,AC50,[6],1440 nM (active)
same,AC50,[7],1370 nM (active)
same,AC50,[8],5330 nM (active)
same,AC50,[9],1070 nM (active)
same,AC50,[10],2700 nM (active)
same,outcome,[11],inactive
same,AC50,[12],1820 nM (active)
same,AC50,[20],1520 nM (active)
same,AC50,[13],623 nM (active)
same,AC50,[14],2000 nM (active)
same,AC50,[15],1040 nM (active)
same,AC50,[16],2170 nM (active)
same,AC50,[17],836 nM (active)
same,AC50,[18],2390 nM (active)
same,AC50,[19],1120 nM (active)
CC(C)=CC1C(C(=O)OCc2cccc(Oc3ccccc3)c2)C1(C)C (stereo not drawn),outcome,[1],inactive
same,outcome,[2],inactive
same,outcome,[3],inactive
same,outcome,[4],inactive
same,outcome,[5],inactive
same,outcome,[6],inactive
same,outcome,[7],inactive
same,outcome,[8],inactive
same,outcome,[9],inactive
same,outcome,[10],inactive
same,outcome,[11],inactive
same,outcome,[12],inactive
same,outcome,[20],inactive
same,outcome,[13],inactive
same,outcome,[14],inactive
same,outcome,[15],inactive
same,outcome,[16],inactive
same,outcome,[17],inactive
same,outcome,[18],inactive
same,AC50,[19],6450 nM (active)
